High-throughput results as filed in PubChem.
TLR9-MyD88 inh – blocks human TLR9 binding to MyD88; Q9NR96+Q99836; CHO BLA complementation TLR9-MyD88, CCF4 FRET ratio; inhibition, % at 4.98 µM; actives 0.21% (n = 340,000); AID 504734;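 active means inhibition above the mean over all tested compounds plus 3 SD, cut at about 21% in these data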;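 further: 0% = DMSO only wells and 100% = clavulanate BLA inhibitor control wells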
Target sequence (Q99836 whole entry, looked up): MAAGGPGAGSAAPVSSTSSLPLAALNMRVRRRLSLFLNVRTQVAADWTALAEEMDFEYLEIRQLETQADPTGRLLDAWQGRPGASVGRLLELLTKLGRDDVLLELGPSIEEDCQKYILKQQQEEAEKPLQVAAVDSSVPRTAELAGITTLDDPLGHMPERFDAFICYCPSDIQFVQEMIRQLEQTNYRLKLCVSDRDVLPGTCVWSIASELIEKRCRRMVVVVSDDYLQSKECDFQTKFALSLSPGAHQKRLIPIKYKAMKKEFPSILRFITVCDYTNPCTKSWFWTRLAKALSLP
Target sequence (Q9NR96 whole entry, looked up): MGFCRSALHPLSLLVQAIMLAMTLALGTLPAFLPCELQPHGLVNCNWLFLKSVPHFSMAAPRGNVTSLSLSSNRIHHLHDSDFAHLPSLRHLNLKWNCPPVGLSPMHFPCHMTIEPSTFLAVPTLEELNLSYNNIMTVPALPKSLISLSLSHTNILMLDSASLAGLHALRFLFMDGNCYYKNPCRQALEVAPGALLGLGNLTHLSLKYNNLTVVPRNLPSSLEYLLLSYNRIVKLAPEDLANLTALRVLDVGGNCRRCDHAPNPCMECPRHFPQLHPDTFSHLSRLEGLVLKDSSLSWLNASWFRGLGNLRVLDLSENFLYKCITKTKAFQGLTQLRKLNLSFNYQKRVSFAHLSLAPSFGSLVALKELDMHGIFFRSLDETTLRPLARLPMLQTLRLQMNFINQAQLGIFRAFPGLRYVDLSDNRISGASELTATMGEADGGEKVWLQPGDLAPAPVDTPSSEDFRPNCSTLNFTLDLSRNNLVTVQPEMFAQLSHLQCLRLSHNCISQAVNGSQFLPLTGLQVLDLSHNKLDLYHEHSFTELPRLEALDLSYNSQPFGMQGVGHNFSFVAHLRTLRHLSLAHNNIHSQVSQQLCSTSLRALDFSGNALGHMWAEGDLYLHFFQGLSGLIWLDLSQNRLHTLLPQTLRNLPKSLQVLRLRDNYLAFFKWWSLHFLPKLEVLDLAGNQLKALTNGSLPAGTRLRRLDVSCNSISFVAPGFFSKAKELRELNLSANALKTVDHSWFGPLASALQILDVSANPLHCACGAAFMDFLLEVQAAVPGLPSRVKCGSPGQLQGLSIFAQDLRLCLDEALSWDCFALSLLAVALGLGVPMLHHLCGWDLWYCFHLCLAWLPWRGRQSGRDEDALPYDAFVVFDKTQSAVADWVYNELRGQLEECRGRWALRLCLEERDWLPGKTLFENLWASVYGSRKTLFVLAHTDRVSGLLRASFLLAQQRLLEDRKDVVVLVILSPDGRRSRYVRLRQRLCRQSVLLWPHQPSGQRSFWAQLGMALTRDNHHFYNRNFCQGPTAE
PRMT1 inh – PRMT1 (human) inhibition, primary screen; Q99873; recombinant PRMT1, activity-based probe fluorescence polarization; inhibition, % at 2.79 µM; actives 1.3% (n = 370,000); AID 652257;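 active means inhibition above about 21% made by adding two undisclosed values, limit read from the data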
ABHD5 PLIN5 PPI – inhibitors of human ABHD5-perilipin-5 interaction; Q00G26+Q8WTS1; Split G. princeps luciferase complementation, luminescence, 4 h; inhibition, % at 4 µM; actives 0.78% (n = 360,000);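 active means inhibition above the mean inhibition across every tested compound plus 3 SD, cut at about 22% in these data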;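 further: 0% = DMSO only wells and the 100% control is not disclosed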
NOD2 RIPK2 PPI – blocks binding of human NOD2 to RIPK2; O43353; CHO BLA complementation NOD2-RIPK2, CCF4 ratio; AID 624267; inhibition, % at 4.98 µM; actives 0.38% (n = 360,000); in the data active means inhibition above about 21%;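 further: 0% = vehicle only and 100% = reference blocker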
Exocytosis inh – lytic granule exocytosis inhibition; TALL-104 LAMP-1 surface exposure, flow cytometry; cells stimulated with thapsigargin and PMA; inhibition, % at 10 µM; actives 0.66% (n = 360,000); AID 651702;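 active means inhibition above about 55%, limit read from the data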
TLR4-MyD88 BLA – inhibitors of human TLR4-MyD88 binding; HeLa CL3-4 TLR4/MyD88 BLA complementation, FRET ratio; inhibition, % at 8.4 µM; actives 0.18% (n = 200,000); in the data active means inhibition above about 25%;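 further: 0% = vehicle and 100% = reference inhibitor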
Granule exo CP1 – lytic granule exocytosis inhibition; shares compounds with Exocytosis inh; TALL-104 cells, LAMP-1 externalization, flow cytometry; stimulated with PMA plus thapsigargin; inhibition, % at 10 µM; actives 11% (n = 1,500); AID 651954; in the data active means inhibition above about 60%;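 further: 0% = stimulated vehicle wells and 100% = unstimulated wells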
Numbers without * were called inactive; . = no result given. Hits are enriched below; roughly 2.6% of the tested compounds scored in any of these assays.

SMILES	TLR9-MyD88 inh	PRMT1 inh	ABHD5 PLIN5 PPI	NOD2 RIPK2 PPI	Exocytosis inh	TLR4-MyD88 BLA	Granule exo CP1
O=C(NCCc1ccc(Cl)cc1)C1CCN(S(=O)(=O)c2ccc(Br)s2)CC1	2.7	-2.1	-5.1	5.9	64.6*	-4.2	-12.9
FC(F)(F)c1cc(CCN2C(=S)NC[C@@H]2CC2CCCCC2)cc(C(F)(F)F)c1	-10.1	1.9	-15.9	0.5	85.8*	.	-10.4
CC(C)NC(=O)N(C)C[C@H]1Oc2ccc(NC(=O)C3CC3)cc2C(=O)N([C@H](C)CO)C[C@@H]1C	4.7	4.2	3.5	-2.4	78.9*	.	-4.6
O=Nc1ccccn1	.	10.3	.	.	.	.	.
COc1ccc(C(=O)CCN2CCN(c3ccc(OC)cc3)CC2)cc1	-4.6	20.7	-6.4	6.0	101.2*	.	-3.9
COc1ccccc1CNC(=O)c1sccc1-c1ccccc1	-9.7	-1.9	1.4	-4.4	66.5*	.	-13.2
CCOC(=O)C1(CCOc2ccccc2)CCN(CCCn2cccn2)CC1	2.9	1.6	0.2	-6.5	59.1*	-3.1	-3.8
Clc1ccc(CSc2nncn2-c2ccc3c(c2)OCCO3)cc1	15.8	-2.8	0.3	0.0	72.2*	.	-12.0
Cc1ccc(C)c(S(=O)(=O)NCCCc2ccccc2)c1	-5.7	-2.0	-3.8	-3.1	58.4*	.	-13.5
CCCN(C(=O)COc1ccc(Cl)cc1Cl)c1c(N)n(Cc2ccccc2)c(=O)[nH]c1=O	-10.6	-1.1	0.6	-4.7	83.1*	-11.7	-3.4
COC(=O)C1=C(C)N(C)C(=NCc2ccccc2C(F)(F)F)NC1CCc1ccccc1 (stereo not given)	.	-3.8	.	.	.	.	.
O=C(O)c1cc(-c2ccc(/C=C3\NC(=O)N(c4ccccc4)C3=O)o2)ccc1Cl	-6.9	5.6	1.3	5.8	-3.1	.	.
COC(=O)c1cn(C(=O)c2cc(Br)ccc2Cl)c2ccccc12	-18.5	0.6	-1.8	2.1	71.7*	.	-2.2
CCCOc1ccc(C(=O)Nc2nc(C)c(Cc3ccc4c(c3)OCO4)s2)cc1	3.3	1.8	6.7	-19.3	16.9	0.4	.
CCCCn1cnc2c(c(-c3ccccc3)c(-c3ccccc3)n2Cc2ccco2)c1=N	.	3.8	11.6	-4.8	63.6*	.	18.2
COc1ccc(C(c2nnnn2C(C)(C)C)N2CCN(c3nc4ccccc4s3)CC2)cc1OC (stereo not given)	3.8	-0.7	-5.2	-8.8	2.0	5.9	.
CCCCc1c(-c2ccccc2OC)ncn1C(C)c1ccc(Cl)cc1 (stereo not given)	.	5.6	.	.	.	.	.
COc1ccc([N+](=O)[O-])cc1Nc1c2ccccc2nc2ccccc12	-8.9	0.8	5.5	1.1	72.9*	.	73.2*
CCOC(=O)C(NC(=O)CC(C)C)(Nc1sc(C)c(CC)c1C#N)C(F)(F)F (stereo not given)	-8.1	-1.9	-2.5	-2.7	0.8	-10.7	.
CS(=O)(=O)N(Cc1ccc(C(=O)Nc2ccccc2Sc2ccccc2)cc1)c1ccccc1	-13.1	-0.6	9.4	-3.4	85.1*	1.5	-1.5
COC(=O)c1cc2c(c3c4cc(OC)ccc4n(C(=O)c4ccccc4)c13)C(=O)N(C1CCCCC1)C2	.	6.2	.	.	.	.	.
CSCCC(c1nc2ccccc2[nH]1)n1c(/C=C/c2ccc(Cl)cc2)nc2ccccc21 (stereo not given)	.	2.6	.	.	.	.	.
O=C(Nc1ccc(-c2nc3ccccc3[nH]2)cc1)c1ccccc1NS(=O)(=O)c1ccc(F)cc1	5.9	-1.6	-2.3	-3.0	67.8*	-9.5	4.8
OCC1SC(O)C(O)C(O)C1O (stereo not given)	.	-6.6	.	.	.	.	.
Cc1ccc(C(=O)N/C(=C/c2ccco2)C(=O)N2CCCCCC2)cc1	3.6	10.4	1.2	-7.7	-3.1	.	.
CC(=O)N1CCSc2ccc(S(=O)(=O)NCCc3ccc(C)cc3)cc21	4.5	4.1	-8.0	1.1	62.5*	.	-10.2
CC(C)[C@H](NC(=O)c1cccs1)C(=O)N1CCC[C@H]1C(=O)NCc1ccccc1	.	-0.7	.	.	.	.	.
